# Records with an inconclusive call do not appear. Where a call stands in place of a potency, no number is given. Active and inactive are the calls of the source. Calls follow the shape of the dose curve; as a rule, active = well fitted cell-killing curve with a large enough effect in the repeat runs; inconclusive = weak or mixed curves, or effect the other way; inactive = no such curve, though single readings can be large or run the other way.
# Experiment: qHTS assay to identify small molecule agonists of the RXR signaling pathway - cell viability counter screen (AID 1159529); also: nearly all actives have a fitted effect of over 50% in size
# Details: RXR-alpha-bla HEK293T viability, CellTiter-Glo, 16 h; series mostly up to 76.8 µM
# Method in brief: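 CellTiter-Glo luminescence gave viability in the wells also read for beta-lactamase. Cells (RXR-alpha-UAS-bla HEK 293T, 2% charcoal-stripped FBS medium) had 5 hr plating, then 16 hr compound exposure at 37 C; tetraoctyl ammonium bromide served as positive control.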
row,Structure (SMILES),Potency
1,CCC1(CCC(C)C)C(=O)NC(=O)NC1=O,inactive
2,Clc1ccccc1,inactive
3,CCCCC1C(=O)NC(=O)N(C2CCCCC2)C1=O (centres undefined),inactive
4,C[C@H](N)[C@H](O)c1ccc(O)c(O)c1,inactive
5,CCCN(CCC)c1c([N+](=O)[O-])cc(C(C)C)cc1[N+](=O)[O-],inactive
6,CCOC(C(=O)OCCN(C)C)(c1ccccc1)c1ccccc1,inactive
7,O=C=NC1CCCCC1,inactive
8,CCOP(=S)(OCC)SCSc1cc(Cl)ccc1Cl,inactive
9,CCCCCCCCCCCCN(C)C,inactive
10,O=C(O)c1cc(I)cc(I)c1I,inactive
11,CN1C(=O)CN=C(c2ccccc2)c2cc([N+](=O)[O-])ccc21,inactive
12,CCOP(=S)(OCC)Oc1ccc(S(C)=O)cc1 (centres undefined),inactive
13,CC(C)(c1ccccc1)c1cc(-n2nc3ccccc3n2)c(O)c(C(C)(C)c2ccccc2)c1,inactive
14,Cc1nnc(-c2ccccc2)c(=O)n1N,inactive
15,O=CC=O,inactive
16,CCC1(CC)C(=O)NC(=O)NC1=O,inactive
17,CC(Cl)C(=O)O (centres undefined),inactive
18,O=S(=O)(Cl)Cl,inactive
19,COc1ccc(C(O)(c2cncnc2)C2CC2)cc1 (centres undefined),inactive
20,O=C(O)CCCOc1ccc(Cl)cc1Cl,inactive

row,Structure (SMILES),Potency
1,O=C1CC[C@@]2(O)[C@H]3Cc4ccc(O)c5c4[C@@]2(CCN3CC2CC2)[C@H]1O5,inactive
2,C=CCSSCC=C,inactive
3,Nc1ccccc1C(=O)OCC(O)CO (centres undefined),inactive
4,FC(F)OC(F)(F)C(F)Cl (centres undefined),inactive
5,COCc1cnc(C2=NC(C)(C(C)C)C(=O)N2)c(C(=O)O)c1 (centres undefined),inactive
6,Nc1cc(Cl)cc(C(=O)O)c1Cl,inactive
7,CCCCC#N,inactive
8,CC1(C)CC(=O)CC(C)(C)N1[O],inactive
9,CCCCCCCCCCCCCCCl,inactive
10,FC(Cl)(Cl)C(F)(Cl)Cl,inactive
11,CC(C)(C)OOC(C)(C)CCC(C)(C)OOC(C)(C)C,inactive
12,ClCc1ccccc1Cl,inactive
13,c1ccc2sc(SNC3CCCCC3)nc2c1,inactive
14,O=S(=O)(c1ccccc1)c1ccccc1,inactive
15,O=C(O)C(Cl)(Cl)Br,inactive
16,N#CC(C#N)=Cc1ccc(O)c(O)c1,inactive
17,O=C(O)C(F)(F)C(F)(F)C(F)(F)C(F)(F)C(F)(F)F,inactive
18,C=CCc1ccc(OC(=O)Cc2ccccc2)c(OC)c1,inactive
19,C[C@H]1O[C@H](OC2[C@@H](O)[C@@H](O)C(O)[C@H](O)[C@H]2O)[C@@H](N)C[C@@H]1N=C(N)C(=O)O (some centres undefined),inactive
